Measured values reported in PubChem BioAssay (EPA / NIEHS).
The source holds several records for some structures; these can differ, active in one and inactive in another. Activity calls are given as the source filed them. Rule for the calls: active = hit-call score of the fitted dose curve at least 0.9, where 1 is the maximum; inactive = score below 0.9.

What was measured:
[1] = BSK_3C_TissueFactor: BioMAP Diversity Plus: 3C Assay for Tissue Factor Biomarker Activity (AID 2282997); details: BioMAP 3C HUVEC, tissue factor biomarker readout; actives raise or lower the signal
Summary of the method: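 After a 24 h chemical exposure of primary human umbilical vein endothelial cells, Tissue Factor levels were quantified by ELISA.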

[2] = BSK_3C_uPAR: BioMAP Diversity Plus: 3C Assay for Urokinase-type plasminogen activator receptor (uPAR) Biomarker Activity (AID 2282998); details: BioMAP 3C HUVEC, uPAR biomarker ELISA; actives raise or lower the signal
Summary of the method: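 Human umbilical vein endothelial primary cells were exposed to test chemical for 24 h. Cell-surface uPAR was then quantified by ELISA, and responses were fitted bidirectionally against DMSO as negative control and baseline.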

[3] = BSK_3C_VCAM1: BioMAP Diversity Plus: 3C Assay for Vascular cell adhesion molecule 1 (VCAM1) Biomarker Activity (AID 2282999); details: BioMAP 3C HUVEC, VCAM1 ELISA, cytokine-stimulated; actives raise or lower the signal
Summary of the method: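 Vascular primary endothelium (human umbilical vein) was exposed to chemicals and assayed 24 h later. VCAM-1 levels came from ELISA, with DMSO serving as baseline for bidirectional fitting.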

[4] = BSK_4H_Eotaxin3: BioMAP Diversity Plus: 4H Assay for Eotaxin 3 Biomarker Activity (AID 2283000); details: primary human endothelial cells (HUVEC); actives raise or lower the signal;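 note: CCL26 protein level quantified by ELISA in parallel with SRB cytotoxicity check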
Summary of the method: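 Chemicals were added to human umbilical vein endothelium cultures, and Eotaxin-3 was quantified by ELISA at 24 h. Values were derived by bidirectional fitting with DMSO serving as negative control and activity baseline.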

[5] = read-out: Intercellular Adhesion Molecule 1 (ICAM1), ICAM1 (gene 3383); assay: BSK_3C_ICAM1: BioMAP Diversity Plus: 3C Assay for Intercellular Adhesion Molecule 1 (ICAM1) Biomarker Activity (AID 2283003); details: primary human endothelial cells (HUVEC); actives raise or lower the signal
Summary of the method: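 ELISA readout of ICAM1 in human umbilical vein endothelial cells in the 3C system, taken 24 h post-dose. Gain or loss of signal versus DMSO was fitted in both directions, with SRB total-protein staining run in parallel.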

[6] = BSK_3C_Proliferation: Cell Proliferation Assessment in the BioMAP Diversity Plus: 3C Assay (AID 2283006); details: primary human endothelial cells (HUVEC)
Summary of the method: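 Proliferation as total protein: sulforhodamine B (0.1%) stain of TCA-fixed subconfluent human umbilical vein endothelial cells, absorbance 560 nm, 48 h after dosing. Activity fitted in both directions against DMSO baseline.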

[7] = read-out: E-selectin (Homo sapiens) (UniProt P16581); assay: BSK_3C_Eselectin: BioMAP Diversity Plus: 3C Assay for Eselectin Biomarker Activity (AID 2283015); details: primary human endothelial cells (HUVEC); actives raise or lower the signal;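 note: cell surface E-selectin protein quantified by ELISA 24 h after dosing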
Summary of the method: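 ELISA read-out of E-selectin on endothelial monolayers after 24 h chemical treatment. Human umbilical vein primary cells served as the system, with DMSO defining baseline activity for bidirectional fitting.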

[8] = read-out: Interleukin-1 alpha (IL1a), IL1A (gene 3552); assay: BSK_BE3C_IL1a: BioMAP Diversity Plus: BE3C Assay for Interleukin-1 alpha (IL1a) Biomarker Activity (AID 2283016); details: primary human bronchial epithelial cells; actives raise or lower the signal
Summary of the method: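 IL-1a measured by ELISA after 24 h treatment of human primary bronchial epithelial cells, with gain or loss of signal fitted versus DMSO. Parallel cultures stained with SRB gauge overt cytotoxicity.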

[9] = read-out: Monocyte Chemoattractant Protein-1 (MCP1), CCL2 (gene 6347); assay: BSK_3C_MCP1: BioMAP Diversity Plus: 3C Assay for Monocyte Chemoattractant Protein-1 (MCP1) Biomarker Activity (AID 2283017); details: primary human endothelial cells (HUVEC); actives raise or lower the signal
Summary of the method: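 ELISA read-out of MCP-1 from human umbilical vein endothelial cell cultures harvested 24 h post-dosing. Gain or loss of signal was fitted relative to DMSO.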

[10] = read-out: Human Leukocyte Antigen - DR isotype (HLADR), HLA-DRA (gene 3122); assay: BSK_3C_HLADR: BioMAP Diversity Plus: 3C Assay for Human Leukocyte Antigen - DR isotype (HLADR) Biomarker Activity (AID 2283019); details: primary human endothelial cells (HUVEC); actives raise or lower the signal;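 note: ELISA of cell-surface HLA-DR on HUVEC 24 h after dosing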
Summary of the method: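 ELISA readout of surface HLA-DR on human umbilical vein endothelium, taken 24 h after chemical treatment. Gain- and loss-of-signal were both fitted relative to DMSO.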

[11] = read-out: Interleukin-8 (IL8), CXCL8 (gene 3576); assay: BSK_3C_IL8: BioMAP Diversity Plus: 3C Assay for Interleukin-8 (IL8) Biomarker Activity (AID 2283020); details: primary human endothelial cells (HUVEC); actives raise or lower the signal
Summary of the method: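 IL-8 was measured by ELISA in HUVEC cultures 24 h after chemical dosing, with gain or loss of signal fitted relative to DMSO. Parallel SRB total-protein staining tracked overt cytotoxicity.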

[12] = read-out: Monokine induced gamma interferon (MIG), CXCL9 (gene 4283); assay: BSK_3C_MIG: BioMAP Diversity Plus: 3C Assay for Monokine induced gamma interferon (MIG) Biomarker Activity (AID 2283021); details: primary human endothelial cells (HUVEC); actives raise or lower the signal
Summary of the method: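 ELISA measurement of MIG in human umbilical vein endothelial cells 24 h after treatment. Cytotoxicity tracked by SRB staining in parallel cultures; gain or loss of signal fitted relative to DMSO.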

[13] = BSK_3C_SRB: Viability Assessment in the BioMAP Diversity Plus: 3C Assay (AID 2283023); details: primary human endothelial cells (HUVEC);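 note: fitted both ways against DMSO so a hit may be signal rise or drop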
Summary of the method: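 Absorbance at 560 nm of sulforhodamine B-stained (0.1%) total protein served as a cytotoxicity readout in human umbilical vein endothelial cells, 24 h after chemical treatment. Signal was fitted bidirectionally relative to DMSO.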

[14] = read-out: Matrix Metallopeptidase 1 (MMP1), MMP1 (gene 4312); assay: BSK_BE3C_MMP1: BioMAP Diversity Plus: BE3C Assay for Matrix Metallopeptidase 1 (MMP1) Biomarker Activity (AID 2283024); details: primary human bronchial epithelial cells; actives raise or lower the signal
Summary of the method: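 ELISA measurement of MMP-1 after 24 h compound exposure of primary human bronchial epithelial cells. Changes in either direction fitted relative to DMSO; parallel SRB staining checked overt cytotoxicity.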

[15] = read-out: Pselectin, SELP (gene 6403); assay: BSK_4H_Pselectin: BioMAP Diversity Plus: 4H Assay for Pselectin Biomarker Activity (AID 2283026); details: primary human endothelial cells (HUVEC); actives raise or lower the signal
Summary of the method: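 ELISA of surface P-selectin on HUVEC, 24 h after dosing, with parallel SRB staining (0.1% after 10% TCA fixation, 560 nm) for overt cytotoxicity. Activity fitted in both directions relative to DMSO.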

[16] = BSK_4H_SRB: Viability Assessment in the BioMAP Diversity Plus: 4H Assay (AID 2283027); details: primary human endothelial cells (HUVEC);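 note: cells exposed to compound for 24 h before staining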
Summary of the method: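 Cytotoxicity readout: sulforhodamine B (0.1%) staining of total protein after 10% TCA fixation, measured at 560 nm in human umbilical vein endothelium at 24 h. DMSO set the baseline; fitting was bidirectional.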

[17] = BSK_BE3C_SRB: Viability Assessment in the BioMAP Diversity Plus: BE3C Assay (AID 2283028); details: primary human bronchial epithelial cells
Summary of the method: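 Cells (human bronchial epithelial, primary) are treated with chemicals, and after 24 h the parallel cultures are fixed in 10% TCA. These are then stained with 0.1% SRB and read at 560 nm. Gain or loss of signal is fitted relative to DMSO.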

[18] = read-out: Thrombomodulin, THBD (gene 7056); assay: BSK_3C_Thrombomodulin: BioMAP Diversity Plus: 3C Assay for Thrombomodulin Biomarker Activity (AID 2283029); details: primary human endothelial cells (HUVEC); actives raise or lower the signal
Summary of the method: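 ELISA measurement of thrombomodulin on HUVEC surface 24 h after chemical dosing; activity fitted in both directions relative to DMSO vehicle.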

[19] = read-out: Urokinase-type plasminogen activator receptor (uPAR), PLAUR (gene 5329); assay: BSK_4H_uPAR: BioMAP Diversity Plus: 4H Assay for Urokinase-type plasminogen activator receptor (uPAR) Biomarker Activity (AID 2283030); details: primary human endothelial cells (HUVEC); actives raise or lower the signal
Summary of the method: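 Cell-surface uPAR ELISA signal, measured 24 h after dosing human umbilical vein endothelial cells, was analyzed with bidirectional fitting relative to DMSO. Parallel SRB staining of total protein tracked overt cytotoxicity.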

[20] = read-out: Vascular endothelial growth factor receptor 2 (Homo sapiens) (UniProt P35968); assay: BSK_4H_VEGFRII: BioMAP Diversity Plus: 4H Assay for Vascular endothelial growth factor receptor 2 (VEGFR2) Biomarker Activity (AID 2283031); details: primary human endothelial cells (HUVEC); actives raise or lower the signal;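 for AC50: cell-surface VEGFR2 protein level quantified by ELISA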
Summary of the method: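 ELISA read-out of VEGFRII in primary human umbilical vein endothelium, taken 24 h after chemical treatment. Responses are expressed relative to DMSO, with bidirectional fitting.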

[21] = read-out: Vascular cell adhesion molecule 1 (VCAM1), VCAM1 (gene 7412); assay: BSK_4H_VCAM1: BioMAP Diversity Plus: 4H Assay for Vascular cell adhesion molecule 1 (VCAM1) Biomarker Activity (AID 2283033); details: primary human endothelial cells (HUVEC); actives raise or lower the signal;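 note: cell-surface VCAM-1 protein measured by ELISA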
Summary of the method: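 VCAM-1 ELISA read 24 h after chemical dosing of HUVEC in the BioMAP 4H system, with gain or loss of signal fitted relative to DMSO. Parallel SRB staining (560 nm) checked overt cytotoxicity.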

[22] = read-out: Interferon-gamma inducible Protein 10 (IP10), CXCL10 (gene 3627); assay: BSK_BE3C_IP10: BioMAP Diversity Plus: BE3C Assay for Interferon-gamma inducible Protein 10 (IP10) Biomarker Activity (AID 2283034); details: primary human bronchial epithelial cells; actives raise or lower the signal
Summary of the method: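 IP-10 quantified by ELISA in human primary bronchial epithelial cell cultures at 24 hours post-dosing. Gain or loss of signal fitted relative to DMSO; parallel SRB staining assessed overt cytotoxicity.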

[23] = read-out: Monokine induced gamma interferon (MIG), CXCL9 (gene 4283); assay: BSK_BE3C_MIG: BioMAP Diversity Plus: BE3C Assay for Monokine induced gamma interferon (MIG) Biomarker Activity (AID 2283035); details: primary human bronchial epithelial cells; actives raise or lower the signal
Summary of the method: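 hu bronchial epithelial 1° cells, 24 h cpd; MIG by ELISA; bidirectional fit, DMSO = baseline.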

[24] = read-out: Plasminogen activator inhibitor-1 (PAI1), SERPINE1 (gene 5054); assay: BSK_BE3C_PAI1: BioMAP Diversity Plus: BE3C Assay for Plasminogen activator inhibitor-1 (PAI1) Biomarker Activity (AID 2283037); details: primary human bronchial epithelial cells; actives raise or lower the signal
Summary of the method: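 PAI-1 was measured by ELISA in human primary bronchial epithelial cultures 24 h after chemical dosing, with cytotoxicity checked by SRB total-protein staining in parallel cultures. Activity was fitted in both directions relative to DMSO.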

[25] = read-out: urokinase plasminogen activator (uPA), PLAU (gene 5328); assay: BSK_BE3C_uPA: BioMAP Diversity Plus: BE3C Assay for urokinase plasminogen activator (uPA) Biomarker Activity (AID 2283038); details: primary human bronchial epithelial cells; actives raise or lower the signal;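 note: uPA protein level quantified by ELISA in cell cultures; uPA read one day after compound addition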
Summary of the method: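 Bronchial epithelial cells (human, primary); chemical 24 h; uPA by ELISA; bidirectional fit vs DMSO. SRB (0.1%, after 10% TCA fixation, 560 nm) in parallel cultures for cytotoxicity.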

[26] = read-out: Interleukin-6 (IL6), IL6 (gene 3569); assay: BSK_CASM3C_IL6: BioMAP Diversity Plus: CASM3C Assay for Interleukin-6 (IL6) Biomarker Activity for (AID 2283040); details: primary human coronary artery smooth muscle cells; actives raise or lower the signal
[27] = read-out: Tissue plasminogen activator (tPA), PLAT (gene 5327); assay: BSK_BE3C_tPA: BioMAP Diversity Plus: BE3C Assay for Tissue plasminogen activator (tPA) Biomarker Activity (AID 2283041); details: primary human bronchial epithelial cells; actives raise or lower the signal;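 note: tPA level quantified by ELISA one day after compound addition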
Summary of the method: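 tPA measured by ELISA 24 h after dosing human primary bronchial epithelial cells (BE3C system). Changes in either direction were fitted against DMSO. Parallel cultures were stained with SRB to flag overt cytotoxicity.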

Measured: AC50

Sequence of E-selectin (Homo sapiens) (P16581 whole entry, looked up): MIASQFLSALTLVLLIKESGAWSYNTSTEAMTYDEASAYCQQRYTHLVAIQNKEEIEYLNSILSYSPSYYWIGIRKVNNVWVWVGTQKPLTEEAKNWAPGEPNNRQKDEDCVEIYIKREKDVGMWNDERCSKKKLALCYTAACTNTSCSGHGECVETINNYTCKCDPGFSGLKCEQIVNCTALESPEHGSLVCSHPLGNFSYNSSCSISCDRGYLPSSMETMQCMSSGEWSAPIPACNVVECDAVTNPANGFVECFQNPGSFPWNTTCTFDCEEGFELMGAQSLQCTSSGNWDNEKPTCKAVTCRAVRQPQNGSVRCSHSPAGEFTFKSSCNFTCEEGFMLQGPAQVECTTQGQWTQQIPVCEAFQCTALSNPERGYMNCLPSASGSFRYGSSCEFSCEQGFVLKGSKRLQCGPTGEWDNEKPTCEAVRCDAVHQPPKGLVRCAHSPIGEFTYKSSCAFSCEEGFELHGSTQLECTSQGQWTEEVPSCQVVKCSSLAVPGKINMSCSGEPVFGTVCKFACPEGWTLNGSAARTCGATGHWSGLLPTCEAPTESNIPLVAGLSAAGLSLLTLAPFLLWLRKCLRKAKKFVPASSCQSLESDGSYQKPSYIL

CCCC[N+](CCCC)(CCCC)CCCC
active: [14] 3.97 µM | [20] 2.14 µM
inactive: [1] | [2] | [3] | [4] | [5] | [6] | [7] | [8] | [9] | [10] | [11] | [12] | [13] | [14] | [15] | [16] | [17] | [18] | [19] | [20] | [21] | [22] | [23] | [24] | [25] | [26] | [27]
